Here are results for 29 molecules from ChEMBL document CHEMBL4888484, “Replenishing the malaria drug discovery pipeline: Screening and hit evaluation of the MMV Hit Generation Library 1 (HGL1) against asexual blood stage Plasmodium falciparum ,using a nano luciferase reporter read-out” (2022).

The whole screen tested about 4,800 compounds, of which about 420 (8.8%) showed an effect of 50% or more. The sample holds strong results, similar compounds and a random draw of the others, so the mix is not that of the screen.

For the test, the system named is Plasmodium falciparum. The test can be described thus: Confirmatory screen in NF54 nanoGlo assay, in single point, at 2uM, 72h. The test is classed as functional, Erythrocyte. The note with it: timepoint 72 hour.
A word on the % Inhibition: it is the change of the read-out against control, counted positive when it falls. Consider `O=C(NCc1ccccc1)c1cnn2c3c(cnc12)CCCCCC3`, for which the “% Inhibition” value is 2%.

Turning to `CC(=O)Nc1cc2c(cc1NC(C)=O)N(C(C)=O)CC2`, the “% Inhibition” value is given as -15%.

With `Cc1cc(C(=O)NC(C2CC2)C2CC2)c(C)o1`, the “% Inhibition” value came to -2%.

Take `CC1([C@@](O)(C#CC[N+]2(C)CCCCC2)c2ccccc2)CCCC1`: the “% Inhibition” value is 50%.

`COc1cc(C)c2[nH]c3c(c(=O)c2c1)CN(CC(=O)Nc1ccc2c(c1)OCCO2)CC3`: the “% Inhibition” value is recorded as 16%.

With `N#Cc1ccc(N[C@H]2CCCN(Cc3ccc(F)cc3F)C2=O)cn1`, the “% Inhibition” value was -10%.

In the case of `O=C(NC1CCN(Cc2ccccc2)CC1)c1cn[nH]c1-c1ccccc1`, the “% Inhibition” value is on record as -3%.

For `O=C(c1c(F)cccc1F)N1C[C@@H]2CCCN2c2ccc(C(F)(F)F)cc21`, the “% Inhibition” value was -13%.

Take `CC1CC1NC(=O)C(NS(C)(=O)=O)C(C)(C)C` (centres undefined): the “% Inhibition” value was 8%.

For the molecule `Cc1ccc(N2CCN(c3c(C(=O)N4CCCCC4)cnc4ccc(F)cc34)CC2)cc1`, the “% Inhibition” value is -8%.

As to `CC(=O)N(Cc1ccc2c(c1)OCO2)c1cccc(-c2nc3ccccc3o2)c1`, the “% Inhibition” value was -1%.

In the case of `C[C@]1(CCc2ccc(O)cc2)Nc2ccccc2-c2nc(=O)c(-c3ccc(F)cc3)nn21`, the “% Inhibition” value turned out to be 8%.

In the case of `Cc1cc(-c2ccccc2)cc(-c2ccccc2)c1-c1cc(-c2ccccc2)cc(-c2ccccc2)n1`, the “% Inhibition” value is listed as -10%.

For the molecule `Cn1ccc(NC(=O)C(=O)N2CC[C@H](c3ccco3)C2)n1`, the “% Inhibition” value turned out to be -1%.

In the case of `COCc1c(Br)c(C)nc(O)c1C#N`, the “% Inhibition” value is recorded as -8%.

Regarding `COc1cccc(Cn2nccc2NC(=O)C2CCOCC2)c1OC`, the “% Inhibition” value was -3%.

For the molecule `CC(C)n1cc(CN[C@@]2(CO)CCCc3ccccc32)cn1`, the “% Inhibition” value is on record as -5%.

On to `O=C(c1cc(F)c[nH]1)N1CCN(C(=O)c2cc(F)c[nH]2)[C@@H]2CCCC[C@H]21`, for which the “% Inhibition” value was found to be 13%.

For the molecule `c1ccc(-c2nc(C[n+]3ccc4c(c3)CCCC4)cs2)cc1`, the “% Inhibition” value was 57%.

For `COc1cccc(-c2nc3n(c2C(=O)Nc2cccc(Cl)c2)CCS3(=O)=O)c1`, the “% Inhibition” value is listed as -3%.

Regarding `COc1ccsc1S(=O)(=O)N1CCC(n2ccnc2)CC1`, the “% Inhibition” value was -3%.

As for `Cc1cccc(CN2CCC[C@H](C(=O)c3ccc4c5c(cccc35)CC4)C2)n1`, the “% Inhibition” value worked out at 63%.

As to `Cn1c(N)c(S(=O)(=O)N2CCN(c3ccccc3Cl)CC2)c(=O)n(C)c1=O`, the “% Inhibition” value came out at 61%.

Regarding `CNC(=NCCCOc1cccc(OC)c1)NC`, the “% Inhibition” value is reported as -6%.

Take `CCN(CCO)S(=O)(=O)c1ccc2c(c1)CCO2`: the “% Inhibition” value was -7%.

In the case of `COc1ccc(CN2CCC(C(=O)NCCCN3CCOCC3)CC2)c(OC)c1`, the “% Inhibition” value was 4%.

As for `Nc1c(-c2nc3ccccc3[nH]2)c2nc3ccccc3nc2n1Cc1ccccc1F`, the “% Inhibition” value is 64%.

For `Cc1cccc(-n2c(-c3sc(Nc4ccccc4)nc3-c3ccccc3)nc3ccccc3c2=O)c1`, the “% Inhibition” value is listed as 6%.

For the molecule `CCc1ccc(CN2C(=O)c3c(C(=O)OC)ncn3C[C@@]2(C)C(=O)NC2CCCCCC2)cc1`, the “% Inhibition” value is given as 1%.
